This note sets out measurements from PubChem BioAssay (Tox21).

Each structure is given as a SMILES string. Results filed as inconclusive are left out. The source made the active and inactive calls. Calls follow the shape of the full dose curve.
% is scaled to controls: 0 for no effect and ±100 for the full control effect.

A short description of this experiment: qHTS assay to identify small molecule agonists of the progesterone receptor (PR) signaling pathway - cell viability counter screen (AID 1346799). Also: nearly all actives have a fitted effect of over 45% in size. Conditions: PR-UAS-bla HEK293T viability, CellTiter-Glo luminescence, 16 h; series mostly up to 92.4 µM; activity change, negative = cytotoxicity: at the top concentration. The method in brief:
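Counter screen in the PR-UAS-bla HEK293T wells (2% charcoal-stripped FBS, 16 h compound exposure at 37 C) after the bla read. CellTiter-Glo added, 30 min at room temperature, luminescence read as cell viability.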
As to `O=C(O)CCS`, the “activity change, negative = cytotoxicity” value is 6.48% (inactive).
As to `CSSc1ccoc1C`, the “activity change, negative = cytotoxicity” value was 10.8% (inactive).
Under `Nc1ccn([C@H]2CS[C@@H](CO)O2)c(=O)n1` stands 1.33% (inactive); under `FC(F)(F)C(F)(F)C(F)(F)C(F)(F)CCI`, 2.74% [at 42.5 µM] (inactive).
Next, `CCCCCCCCCCCCCCCC(=O)OCC`: 1.72% (inactive); `Nc1ccc(N=Nc2ccc(N)cc2)cc1`: 15.7% [at 42.5 µM] (inactive).
On to `CC1C(C)(C)C2=C(C(=O)CCC2)C1(C)C` (configuration not stated), for which the “activity change, negative = cytotoxicity” value was 4.76% (inactive).
Next, `COC(=O)c1sccc1S(N)(=O)=O`: -1.87% (inactive); `CCCCCCOC(=O)CCCCC`: 1.61% (inactive); `O=c1[nH][nH]c(=O)c2cc([N+](=O)[O-])ccc12`: 0.757% (inactive).
Under `CCC(=O)OCc1ccc(OC)cc1` stands 3.08% (inactive); under `CNC1CCCN(c2c(F)cc3c(=O)c(C(=O)O)cn(C4CC4)c3c2OC)C1` (configuration not stated), 7.64% [at 42.5 µM] (inactive).
Next, `Nc1ccc(S(=O)(=O)NCc2ccccc2)cc1`: 3.01% [at 42.5 µM] (inactive); `CC(=O)N[C@@H](Cc1ccc(O)cc1)C(=O)O`: -3.41% [at 42.5 µM] (inactive); `CC(C)(C)NCC(O)COc1cccc2c1C[C@H](O)[C@H](O)C2` (some centres not stated): 2.19% [at 42.5 µM] (inactive).
`CCC(Cl)CC(Cl)C(Cl)C(Cl)C(Cl)C(C)Cl` (configuration not stated): the activity change, negative = cytotoxicity was 9.92% [at 19 µM] (inactive).
Regarding `CC1=CC[C@@]23C[C@@H]1C(C)(C)[C@@H]2CC[C@H]3C`, the “activity change, negative = cytotoxicity” value is -16.9% (inactive).
Next, `CCN(CC)CC(=O)Nc1c(C)cccc1C(=O)OC`: 9.21% [at 42.5 µM] (inactive); `CN=C(N)NC(=O)Nc1c(C)cccc1C`: -14.7% [at 42.5 µM] (inactive); `C=CC(=O)NC(C)C`: -2.52% (inactive).
As for `O=C(O)c1cccc(C[C@@H]2COc3ccc(OCc4nc5cc(F)ccc5s4)cc3[C@@H]2O)c1`, the “activity change, negative = cytotoxicity” value is 2.12% (inactive).
Take `O=C(O)CO`: the “activity change, negative = cytotoxicity” value is 2.54% (inactive).
In the case of `CCCCC[C@H](O)/C=C/[C@H]1[C@H](O)CC(=O)[C@@H]1C/C=C\CCCC(=O)O`, the “activity change, negative = cytotoxicity” value is 3.41% [at 42.5 µM] (inactive).
On to `Cc1ccc(N(CC2=NCCN2)c2cccc(O)c2)cc1`, for which the “activity change, negative = cytotoxicity” value is -6.87% [at 42.5 µM] (inactive).
Consider `CC(C)C(=O)OCCOc1ccccc1`, for which the “activity change, negative = cytotoxicity” value is 0% (inactive).
For the compound `O=C1CC[C@@H](C(=O)O)N1`, the “activity change, negative = cytotoxicity” value was -3.32% [at 42.5 µM] (inactive).
On to `COC(=O)CC(C(C)=O)C(=O)OC` (configuration not stated), for which the “activity change, negative = cytotoxicity” value is 1.46% (inactive).
Turning to `CC(C)(O)c1coc(S(=O)(=O)NC(=O)Nc2c3c(cc4c2CCC4)CCC3)c1`, the “activity change, negative = cytotoxicity” value is 3.29% (inactive).
Under `C[C@H](CS)C(=O)N1CCC[C@H]1C(=O)O` stands 6.19% [at 42.5 µM] (inactive); under `CC(=O)Oc1cccc(O)c1`, 3.75% [at 42.5 µM] (inactive).
For `CSCC[C@H](NC(=O)[C@H](Cc1c[nH]c2ccccc12)NC(=O)CCNC(=O)OC(C)(C)C)C(=O)N[C@@H](CC(=O)O)C(=O)N[C@@H](Cc1ccccc1)C(N)=O`, the “activity change, negative = cytotoxicity” value is -0.64% [at 42.5 µM] (inactive).
With `Cc1cccc(C)c1NC(=O)c1cc(S(N)(=O)=O)c(Cl)cc1O`, the “activity change, negative = cytotoxicity” value is 10.3% [at 42.5 µM] (inactive).
